The panel holds about 83,000 compounds, 20% with a hit somewhere; the sample as a whole holds those more often.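 Note: values are percent growth. 100 is the growth of untreated cells, values between 100 and 0 indicate rising inhibition; between -100 and 0 indicates cell death.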 Activity calls are given as the source filed them.

From PubChem BioAssay (NCI) come the findings set out here.

For this experiment, the system named is OVCAR-5 ovarian. As to the kind of experiment: NCI-60 one-dose screen, 48 h (100 = growth as untreated, 0 = no growth, -100 = all killed). Conditions: 10 µM unless noted. The procedure:
Growth inhibition of the OVCAR-5 human tumor cell line is measured as a screen for anti-cancer activity. Cells are grown in 96 well plates and exposed to the test compound for 48 hours. Compounds are tested at a single concentration, which is 10^-5 M for most compounds. The reported endpoint is percent growth (GI% or GIPRCNT), where numbers from 0 - 100% represent growth inhibition, and numbers from -100% - 0 represent cell death. For example, a value of 40 represents 60% growth inhibition. A value of 0 means no net growth occurred over the course of the experiment. A value of -40 indicates 40% of cells at the beginning of the experiment died by the end of the experiment. A value of -100 means all cells are dead at the end of the experiment.
NCI-60 Human Tumor Cell Lines Screen was performed using the standard one-dose NCI protocol, which is described in more detail at https://dtp.cancer.gov/discovery_development/nci-60/default.htm.
Compounds with GIPRCNT values below 10 were considered active. Activity score was based on GIPRCNT using the following formula: […]
Score is 0 for GIPRCNT values of 100 or above, 50 for GIPRCNT values of 0, and 100 for GIPRCNT values of -100.
Consider `COc1ccc(NC(=O)[C@H](CO)NC(=O)OC(C)(C)C)cc1C(=O)Nc1cccc(C2CC(=O)c3c(cc(OC)c(OC)c3OC)O2)c1` (stereo not given in full), for which the growth was 113% (inactive).

For `Cn1cc(-c2cc3nc(-c4c[nH]c5ccc(Cl)cc45)cc(N)n3n2)c2ccccc21`, the growth was -89.2% (active).

As for `CSc1ccccc1NC(=O)c1ccc2nn(/C(C#N)=C/c3ccccn3)nc2c1`, the growth is -86.8% (active).

In the case of `Cn1cc(-c2cc(N)n3nc(-c4cn(C)c5ncccc45)cc3n2)c2cccnc21`, the growth was 92.8% (inactive).

On to `CN(C)c1nc(NCCNS(=O)(=O)c2ccc(C3=Nc4c(N)nc(N)nc4NC(c4ccc(F)cc4)C3)cc2)nc(Nc2ccc(F)cc2)n1` (stereo not given), for which the growth was 78.2% (inactive).

`COC(=O)/C=C/c1cccc2c1C(=O)NC(C)(c1cc3cc4ccccc4cc3oc1=O)N2` (stereo not given): the growth is 63.3% (inactive).

For the compound `CCN1C(=O)N(CC)C2NNC(Sc3c(C(=O)O)c4ccccc4n(C4CCCC4)c3=O)=NC21` (stereo not given), the growth is 38.4% (inactive).

In the case of `COc1ccc(C(SCCNCc2cc(N(C)C)ccn2)(c2ccccc2)c2ccccc2)cc1`, the growth is -13.8% (active).

With `COc1ccc(/C=C/c2n(Cc3ccc4ccccc4c3)c3ccccc3[n+]2Cc2ccc3ccccc3c2)cc1`, the growth is -98.4% (active).

Take `COc1ccc(C(=O)Nc2n[nH]c(Nc3ccccc3)c2C#N)cc1`: the growth is 97.6% (inactive).

`Cc1nc(Nc2ccccn2)sc1C(=O)CC(SCC(=O)Nc1ccc(Cl)cc1)c1ccccc1F` (stereo not given): the growth was -41.2% (active).

Regarding `COc1ccc2c(c1)c(/C=N/Nc1ccc3ccccc3n1)cn2C`, the growth was 7.2% (active).

Take `Cn1cc(-c2nnc(N)nc2-c2c[nH]c3ccc(F)cc23)c2cccnc21`: the growth was 83.3% (inactive).

Regarding `Cc1ccc(-c2nc(C#N)c(S(=O)(=O)N3CCN(S(=O)(=O)c4ccccc4)CC3)o2)cc1`, the growth was 19.5% (inactive).

Turning to `Cc1cc2c(cc1Cl)C(=O)/C(=C/c1ccccc1)O2`, the growth was 75% (inactive).

In the case of `CCCSc1nc(Nc2ccc(S(N)(=O)=O)cc2)c(C#N)c(-c2cc(OC)c(OC)c(OC)c2)n1`, the growth was 58.5% (inactive).

In the case of `NS(=O)(=O)c1ccc(-n2cc(-c3cccc(NC(=O)c4cc(Cl)cc(Cl)c4)c3)nn2)cc1`, the growth was 81.2% (inactive).

For the compound `S=C(NCCc1ccccc1)Nc1ccc(OCc2nc3ccccc3[nH]2)cc1`, the growth is 105% (inactive).

Take `Clc1ccc(-c2ccc(OCCCN3CCN(c4ccncc4)CC3)cc2)cc1`: the growth was 96.5% (inactive).

In the case of `CC(C)(C)OC(=O)/C=C/c1cccc2c1C(=O)NC(C)(c1cc3cc(Cl)ccc3oc1=O)N2` (stereo not given), the growth is 67.1% (inactive).

As for `Cc1cc2c(cc1Cl)C(=O)/C(=C/c1ccc(F)cc1)O2`, the growth is 106% (inactive).

In the case of `Brc1ccc(N/N=C/c2c[nH]c3ccc(Br)cc23)nc1`, the growth was -25.8% (active).

For `CC12CC[C@@H]3[C@]4(C)COC(c5cn[nH]c5-c5cccc(Cl)c5)O[C@@H]4CC[C@@]3(C)[C@@H]1CC(C1=CCOC1=O)O2` (stereo not given in full), the growth is 61.7% (inactive).

As for `COc1ccc2[nH]cc(-c3nnc(N)nc3-c3c[nH]c4ncc(Br)cc34)c2c1`, the growth was 97.9% (inactive).

Turning to `N/C(=N\c1nc2ccccc2s1)NC(=O)NCCCCCCO`, the growth was 74.5% (inactive).

For the compound `O=C(NN1C(=O)/C(=C/C=C/c2ccc([N+](=O)[O-])o2)SC1=S)c1ccccc1O`, the growth was -98.8% (active).

With `Cn1cc(-c2cc3nc(-c4cn(C)c5ncc(Br)cc45)cc(N)n3n2)c2cc(Cl)ccc21`, the growth was -81.4% (active).

Consider `O=C(O)c1ccc(-c2ccc(/C=N/NC(=O)c3[nH]c4ccc(Br)cc4c3-c3ccccc3)s2)cc1`, for which the growth was 35.5% (inactive).

For the compound `CCCCSc1nc(NCCc2c[nH]c3ccccc23)c(C#N)c(-c2ccc(F)cc2)n1`, the growth was 97.3% (inactive).

Turning to `COc1ccc(-c2nc(SC(C)C)nc(NCCc3c[nH]c4ccccc34)c2C#N)cc1`, the growth was 65.4% (inactive).

With `CC(=O)Oc1ccccc1C(=O)[Se]C(=NC1CCCCC1)NC1CCCCC1`, the growth was -89.6% (active).

Turning to `Nc1nc(-c2ccccc2)c(N=Nc2ccc([N+](=O)[O-])cc2Cl)s1`, the growth is 107% (inactive).

Take `COc1ccc(C(=O)/C=C/c2cccnc2)cc1S(N)(=O)=O`: the growth was 77.2% (inactive).

In the case of `CCCCNC(=S)Nc1ccc(OCc2nc3ccccc3[nH]2)cc1`, the growth is 86% (inactive).

For `CN(C)CCOc1ccc(C(=O)C2[C@H](c3ccc(Cl)cc3)[C@@H](c3ccccc3)NC23C(=O)Nc2ccc(Br)cc23)cc1` (stereo not given in full), the growth is 36.4% (inactive).

As to `O=C(COc1ccc(NC(=O)Nc2ccc(Cl)c(Cl)c2)cc1)N=Nc1c(O)[nH]c2ccccc12`, the growth is -8.84% (active).

Consider `COc1ccc(-c2nc3ccc(C(=O)NN4C(=O)c5ccc([N+](=O)[O-])cc5C4=O)cc3[nH]2)cc1`, for which the growth was 88.6% (inactive).

With `CN(C)c1nc(NCCNS(=O)(=O)c2ccc(C(=O)/C=C/c3ccc(C(F)(F)F)cc3)cc2)nc(Nc2ccc(F)cc2)n1`, the growth is -68.9% (active).

With `COc1ccc(C(=O)/C=C/c2cccc(Cl)c2)cc1S(N)(=O)=O`, the growth is -17.8% (active).

For `Nc1cc2ccccc2c(=O)n1NC(=O)c1ccc(I)cc1`, the growth was 98.1% (inactive).
